Article PMC3218832

These sequences were tested against RELARELA (p65 homodimer) (Homo sapiens, UniProt Q04206 1-307) (assay: protein binding microarray; high values mean tight binding). Settings: dsDNA, one strand shown.
RELARELA (p65 homodimer), sequence (Q04206 1-307): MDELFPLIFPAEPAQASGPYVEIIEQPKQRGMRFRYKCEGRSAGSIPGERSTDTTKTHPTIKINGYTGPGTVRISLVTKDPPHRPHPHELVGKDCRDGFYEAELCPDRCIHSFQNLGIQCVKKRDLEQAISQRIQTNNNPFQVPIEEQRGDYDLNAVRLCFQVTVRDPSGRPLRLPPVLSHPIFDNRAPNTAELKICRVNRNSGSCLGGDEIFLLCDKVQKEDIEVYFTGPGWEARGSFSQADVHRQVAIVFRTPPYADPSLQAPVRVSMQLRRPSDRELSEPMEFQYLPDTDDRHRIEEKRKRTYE
Sequence AAGAAAGCCCT has a binding signal of -0.308 z-score.
For AGGATCTCCCC, the binding signal was 0.594 z-score.
Sequence CGATGTACCCC has a binding signal of 0.132 z-score.
Work on AGATATCTCCT yielded a binding signal of -0.509 z-score.
Work on GGGAACGCCCT yielded a binding signal of 0.932 z-score.
With AGGATAGCCCT the binding signal was -0.44 z-score.
With AAGTTATCCCC the binding signal was 0.516 z-score.
AGAAGGCCCCT showed a binding signal of -0.756 z-score.
In the case of CGAAAGTTCCT, the binding signal is reported as 0.451 z-score.
Sequence CGGTTATCCCT has a binding signal of 0.134 z-score.
Sequence AGAAAACTCCC has a binding signal of 1.36 z-score.
Work on GAAAGTGCCCC yielded a binding signal of 0.518 z-score.
Sequence AGGTTTATCCT has a binding signal of -0.465 z-score.
GAAGAATCCCC was tested, and the binding signal was 1.11 z-score.
Sequence AAGTATGCCCC has a binding signal of 0.441 z-score.
GAGTAATTCCT was tested, and the binding signal was 0.42 z-score.
CAAAGTTTCCT showed a binding signal of 0.729 z-score.
AAATACACCCC was tested, and the binding signal was -0.0111 z-score.
AAGAATGTCCC gave a binding signal of 1.27 z-score.
With AAATGCTTCCC the binding signal was 0.511 z-score.
AAGATGCCCCC gave a binding signal of 0.101 z-score.
GAGGTTGCCCT was tested, and the binding signal was -0.221 z-score.
With CGAAGACTCCC the binding signal was -0.527 z-score.
With GGATGCATCCC the binding signal was -0.168 z-score.
For GAATGCCTCCT, the binding signal was -0.0578 z-score.
AAGTACATCCC showed a binding signal of 0.78 z-score.
CAGTGACCCCT gave a binding signal of -0.538 z-score.
GAGGGCTCCCC was tested, and the binding signal was -0.357 z-score.
Sequence GAGTGTGCCCT has a binding signal of -0.0374 z-score.
In the case of AGAATGCTCCC, the binding signal is reported as -0.506 z-score.
With CGATGTCTCCT the binding signal was -0.49 z-score.
CGATGGGCCCT gave a binding signal of -0.936 z-score.
CAAGGTTCCCC was tested, and the binding signal was 0.544 z-score.
Work on CAGAAGATCCT yielded a binding signal of -1.03 z-score.
GAAATGACCCT was tested, and the binding signal was -0.43 z-score.
Work on AGGTACGCCCC yielded a binding signal of -0.0324 z-score.
Work on GGATAATCCCC yielded a binding signal of 1.81 z-score.
CGGGGACCCCT was tested, and the binding signal was -0.0408 z-score.

What follows are sequences tested against p50p50 homodimer (Homo sapiens, UniProt P19838 7-356) in the same assay as above. Settings: dsDNA, one strand shown.
p50p50 homodimer, sequence (P19838 7-356): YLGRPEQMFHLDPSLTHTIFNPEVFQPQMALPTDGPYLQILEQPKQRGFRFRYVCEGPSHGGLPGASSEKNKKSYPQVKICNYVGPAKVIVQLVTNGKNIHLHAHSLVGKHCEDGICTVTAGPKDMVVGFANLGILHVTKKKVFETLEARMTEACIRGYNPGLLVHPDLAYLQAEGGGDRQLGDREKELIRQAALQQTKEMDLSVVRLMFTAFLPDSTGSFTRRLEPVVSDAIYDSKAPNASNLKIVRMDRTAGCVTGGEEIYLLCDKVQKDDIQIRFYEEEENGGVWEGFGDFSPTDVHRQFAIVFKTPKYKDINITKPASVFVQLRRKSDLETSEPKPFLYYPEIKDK
Work on AAGAAAGCCCT yielded a binding signal of -0.8 z-score.
For AGGATCTCCCC, the binding signal was 1.02 z-score.
CGATGTACCCC gave a binding signal of 0 z-score.
Sequence AGATATCTCCT has a binding signal of -1.24 z-score.
Work on GGGAACGCCCT yielded a binding signal of -0.126 z-score.
In the case of AGGATAGCCCT, the binding signal is reported as -1.05 z-score.
For AAGTTATCCCC, the binding signal was 1.08 z-score.
For AGAAGGCCCCT, the binding signal was 0.412 z-score.
With CGAAAGTTCCT the binding signal was -0.747 z-score.
CGGTTATCCCT gave a binding signal of 0.215 z-score.
With AGAAAACTCCC the binding signal was 1.03 z-score.
For GAAAGTGCCCC, the binding signal was 0.277 z-score.
AGGTTTATCCT was tested, and the binding signal was -0.953 z-score.
With GAAGAATCCCC the binding signal was 1.36 z-score.
In the case of AAGTATGCCCC, the binding signal is reported as 0.0869 z-score.
GAGTAATTCCT was tested, and the binding signal was -1 z-score.
Work on CAAAGTTTCCT yielded a binding signal of -0.548 z-score.
AAATACACCCC gave a binding signal of 0.252 z-score.
AAGAATGTCCC showed a binding signal of 0.914 z-score.
Sequence AAATGCTTCCC has a binding signal of -0.412 z-score.
AAGATGCCCCC was tested, and the binding signal was 1.09 z-score.
In the case of GAGGTTGCCCT, the binding signal is reported as -1.5 z-score.
CGAAGACTCCC was tested, and the binding signal was -0.307 z-score.
Work on GGATGCATCCC yielded a binding signal of -0.953 z-score.
In the case of GAATGCCTCCT, the binding signal is reported as -1.27 z-score.
In the case of AAGTACATCCC, the binding signal is reported as -0.756 z-score.
In the case of CAGTGACCCCT, the binding signal is reported as -0.115 z-score.
GAGGGCTCCCC showed a binding signal of 0.0285 z-score.
GAGTGTGCCCT gave a binding signal of -1.69 z-score.
Sequence AGAATGCTCCC has a binding signal of -0.551 z-score.
CGATGTCTCCT showed a binding signal of -1.36 z-score.
CGATGGGCCCT showed a binding signal of -1.43 z-score.
CAAGGTTCCCC was tested, and the binding signal was 1.15 z-score.
CAGAAGATCCT was tested, and the binding signal was -2.16 z-score.
GAAATGACCCT gave a binding signal of -0.328 z-score.
AGGTACGCCCC gave a binding signal of 0.221 z-score.
Work on GGATAATCCCC yielded a binding signal of 1.26 z-score.
In the case of CGGGGACCCCT, the binding signal is reported as 0.724 z-score.
